# PrPC TRFRET = cell surface PrPC inhibition, primary TR-FRET screen. P04156. TR-FRET read-out. inhibition, % at 13.8 µM. 370,000 compounds, 0.43% hits; in the data active = inhibition above about 24%; note: 0% = median of the test wells and 100% = reference compound wells
# SSB-PriA inh = K. pneumoniae PriA-SSBct interaction inhibition; inhibition, % at 33 µM; 430,000 compounds, 0.6% hits; AlphaScreen SSBct-PriA binding, biotinylated peptide; in the data active = inhibition mostly above about 37%, no sharp cut-off; inactive = mostly below about 20%;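 note: plate controls were negative control peptide for no effect and reference peptide for full effect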
# CCHF vOTU inh = blocks the CCHF virus ovarian tumor domain protease; inhibition, % at 11.5 µM; AID 651958; CCHFV vOTU protease, Pep-AMC fluorescence; 370,000 compounds, 0.55% hits; in the data active = inhibition above about 30%; note: 0% = vehicle wells with enzyme and 100% = no enzyme wells
# BH1578 lux ind = quorum light induction in luxS cqsA deficient V. cholerae. V. cholerae BH1578 lux reporter, luminescence, 6 h. activation, % at 18.7 µM. 350,000 compounds, 0.16% hits. AID 588436; in the data active = activation mostly above about 9.7%, no sharp cut-off
# DUSP3 inh = DUSP3 (human) phosphatase inhibition; P51452; recombinant VHR phosphatase, pNPP absorbance; inhibition, % at 13.3 µM; 290,000 compounds, 0.52% hits; AID 1654; in the data active = inhibition above about 50%
# TcdB GH inh = inhibitors of Clostridioides difficile toxin B glycohydrolase; P18177; TcdB glycohydrolase enzymatic assay, plate reader; inhibition, % at 9.99 µM; 350,000 compounds, 0.24% hits; in the data active = inhibition above about 10%
# The depositor's hits bear a star; i = inactive; · = not tested or not shown; + = active, no number; ! = a repeat was not active. In the library only some 1.5% were active in any assay of this set; here they are far more common.
SMILES,PrPC TRFRET,SSB-PriA inh,CCHF vOTU inh,BH1578 lux ind,DUSP3 inh,TcdB GH inh
CCCCCCCCCCOC(=O)NC1CCS(=O)(=O)C1 (stereo not drawn),5,-19,27,0,24,0
O=C(NCc1nc2ccccc2[nH]1)C1CC(=O)N(C2CCOCC2)C1 (stereo not drawn),·,-8,·,·,·,·
CC(=O)N1CCN(C(=O)C(=O)NCCc2csc3nc(-c4ccc(F)cc4)nn23)CC1,·,-23,·,·,·,·
Cc1ccc(CC(=O)Nc2nccs2)cc1C,8,-3,20,0,58*,0
COc1cccc(N2C[C@@H](C(=O)Nc3c(C(=O)Nc4ccc5c(c4)OCCO5)oc4ccccc34)CC2=O)c1,·,69*,·,·,·,·
Cc1ccccc1C(=O)NNC(=S)NC(=O)c1cccnc1,8,-5,11,-6,-7,10
CCCN(CCC)c1ccc(C(=S)N2CCOCC2)cc1,·,37*,·,·,·,·
COc1ccc(NC(=O)c2ccccc2)c([N+](=O)[O-])c1,-21,4,6,0,5,1
COc1cccc(CN2CCN(C(=O)C3CCC(=O)N(C4CCCC4)C3)CC2)c1 (stereo not drawn),0,-1,7,0,51*,1
CN(CCCNC(=O)C1CCC(CNS(=O)(=O)c2ccccc2)CC1)Cc1ccccc1 (stereo not drawn),-3,-19,6,0,56*,0
COc1ccccc1C(=O)N1CCN(CCNC(=O)C(=O)Nc2ccc(Br)c(C)c2)CC1,5,2,4,-2,10,1
S=c1[nH]nc(-c2cc(-c3ccccc3)n[nH]2)n1/N=C/c1cccc(Cl)c1,2,·,-2,-1,50*,2
C/C(=C\C(=S)Nc1ccccc1)Nc1cccc2ccccc12,4,20,-34,i,11,·
O=[N+]([O-])c1ccc(N2CCCC2)cc1N1CCN(c2ccccc2)CC1,·,84*,·,·,·,·
Cc1cc2cc(CNC(=O)Nc3ccccc3)ccc2[nH]1,0,44*!,6,0,16,1
O=C(CN1CCN(C(=O)CNC(=O)c2ccc3c(c2)OCO3)CC1)Nc1ccc(F)cc1,4,53*,-18,i,·,0
Cc1nc2ccccn2c1C(=O)/C=C/c1ccc(F)cc1,-4,-5,4,-1,14,·
CCn1c(SCC(=O)NNC(=O)Cc2ccccc2)nnc1-c1ccccc1,4,7,-8,0,30,·
CN(CCN1CCOCC1)C(=O)CC1C(=O)NCCN1Cc1ccccc1C(F)(F)F (stereo not drawn),-5,-7,15,0,36,19*
CNc1nn(CC(=O)NCc2ccccc2Cl)c(N)c1-c1nc(-c2ccc(C)cc2)no1,·,16,·,·,·,·
Cc1ccc(-c2csc(NC(=O)CSc3nc4ccccc4c(=O)n3CCCN(C)C)n2)cc1,-2,55*,-3,·,-6,4
COc1cccc(NC(=S)NN=C2CC(C)(C)Oc3ccc(O)cc32)c1,·,40*,·,·,·,·
CCn1c(SCC(=O)Nc2ccc(Br)cc2)nnc1-c1c[nH]c2ccccc12,·,-5,·,·,·,·
O=[N+]([O-])c1ccc2nc(NCc3ccccn3)sc2c1,·,31,·,·,·,·
O=C(C[C@@H]1CC[C@@H]2[C@H](COC[C@@H](O)CN2C(=O)c2ccccn2)O1)NC1CCC1,·,·,·,·,·,27*
SMILES,PrPC TRFRET,SSB-PriA inh,CCHF vOTU inh,BH1578 lux ind,DUSP3 inh,TcdB GH inh
Cc1cc(N2CCCC2=O)cc(C)c1S(=O)(=O)Nc1c(C)nn(C)c1C,8,-6,15,0,8,42*
CC(C)NC(=O)N1CC[C@@H]2[C@@H](CO)N(C)c3ccc(-c4ccc(F)cc4)cc3[C@@H]21,·,·,·,·,·,12*
CC(C)(C)OC(=O)N1CCCC(C(=O)Nc2cccc(C(=O)NCCc3ccccc3)c2)C1 (stereo not drawn),4,13,-3,i,·,1
O=C(Nc1nc(-c2ccccc2)cs1)c1cc(Cl)ccc1[N+](=O)[O-],·,34,·,·,·,·
Cc1nc2ccccc2c2oc(C(=O)N3CCC(N4CCCCC4)CC3)cc12,·,0,·,0,16,·
O=C(c1ccccc1)c1ccc(CNS(=O)(=O)c2ccc(Br)s2)s1,·,0,·,·,·,·
CCCc1nc(-n2cccc2)sc1C(=O)NCc1ccccc1C(F)(F)F,·,-8,·,·,·,·
COC(CNC(=O)c1ccc2nsnc2c1)c1ccc(Cl)s1 (stereo not drawn),·,-22,·,·,·,·
N/C(Cn1cnc2ccccc21)=N/O,·,6,·,·,·,·
Cc1ccc(N2C[C@@H](C(=O)NCCc3nc4c(c(C(F)(F)F)n3)CCCC4)CC2=O)cc1,·,-14,·,·,·,·
NNc1nc(-c2ccccn2)cs1,·,130*,·,·,·,·
CN1CCN(c2nc(-c3ccccn3)nc3ccccc23)CC1,-7,46*,11,-1,-24,·
COc1ccc(CNC(=O)C2CCN(C(=O)N3CCOc4ccc(C)cc43)CC2)cc1,7,-6,23,·,51*,·
C[C@@](O)(CNC(=O)C(=O)NC1CC1)Cc1ccco1,·,-21,·,·,·,·
Oc1ccccc1C(Nc1nccs1)c1ccc2cccnc2c1O (stereo not drawn),16,66*,20,-3,5,0
O=C(COC(=O)c1ccc([N+](=O)[O-])s1)NCCc1ccccc1,·,6,·,i,·,1
CC(C)Nc1nc(NC(C)C)nc(N(C)N)n1,4,65*,-3,0,5,·
O=C(c1ccc2nsnc2c1)N1C2CCC1CC(S(=O)(=O)c1ccccc1)C2 (stereo not drawn),·,74*,·,·,·,·
COc1cc(/C=C2\C(=O)N(c3cccc(C(=O)O)c3)N=C2C)ccc1OCc1ccccc1,5,·,-1,-1,·,-1
CN1CCN(C(CNC(=O)c2c(F)cccc2F)c2ccsc2)CC1 (stereo not drawn),·,-1,·,·,·,·
Cc1ccccc1NC(=O)NCC1CCN(C(=O)c2ccncc2)CC1,·,2,·,·,·,·
Cc1cccc(C(=O)N(Cc2nc3ccccc3c(=O)[nH]2)C2CCCCC2)c1,17,-5,24,-1,52*,2
Cc1ccccc1NCc1ccc(O)c2ncccc12,-8,97*,3,i,22,1
Cc1ccc(NC(=S)NN=Cc2ccc([N+](=O)[O-])s2)cc1,·,62*,·,·,·,·
C[C@H](O)Cc1c(C(=O)O)[nH][nH]c1=O,·,-20,·,·,·,·
COC(=O)[C@]12C[C@H](CC(=O)NCc3cccc(C(F)(F)F)c3)C(=O)N(CCC3=CCCCC3)C1=C[C@H](C(C)(C)C)O[C@@H]2C,3,·,12,·,·,0
C=CCSc1cccc2cccnc12,·,125*,·,·,·,·
